Assay outcomes from PubChem BioAssay.
MEKK2 mut-MEK5 = signal of MEK5 binding to mutant human MEKK2 PB1 domain; bead flow cytometry, Alexa488-MEK5 binding to MEKK2 mutant; 290,000 tested, 0.35% active; percent response, % at 10 µM; in the data active = percent response above about 24%, passing the limit was not always enough
MEKK2wt PB1 HTS = raises or lowers MEK5 binding to wildtype human MEKK2 PB1 domain. AID 1531. 290,000 tested, 1.1% active. Q9Y2U5. binding response (% of control), % at 10 µM. bead flow cytometry, Alexa488-MEK5 binding to MEKK2 WT; actives lie on both sides; in the data active = binding response below about 67% or above about 130%
MEKK3 PB1 HTS = modulators (inhibitors or enhancers) of MEK5 binding to human MEKK3 PB1 domain | bead-based flow cytometry, Alexa488-MEK5 binding to MEKK3; actives lie on both sides; 0 = blocked by unlabeled MEK5, 100 = vehicle | binding response (% of control), % at 10 µM | 290,000 tested, 1.4% active;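 active = binding response more than 3 SD above or below the average of its plate-row segment, actives on both sides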;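 also: Alexa488 bead fluorescence after subtracting the streptavidin-only scavenger bead signal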
UBC13 polyUb = inhibitors of human UBC13 polyubiquitin chain formation. inhibition, % at 20 µM. AID 485273. 330,000 tested, 0.47% active. P61088. TR-FRET; in the data active = inhibition above about 45%, passing the limit was not always enough
Target sequence (P61088 whole entry, looked up): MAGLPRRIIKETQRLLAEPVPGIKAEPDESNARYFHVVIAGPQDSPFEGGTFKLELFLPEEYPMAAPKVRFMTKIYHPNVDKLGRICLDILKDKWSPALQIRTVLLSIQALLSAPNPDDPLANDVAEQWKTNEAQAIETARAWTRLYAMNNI
Hits are given with their value; . = inactive; / = no result shown; [ ] = remark or other dose. A selection: hits, their analogues and other compounds. The true share with any hit is near 2.3%.

SMILES | MEKK2 mut-MEK5 | MEKK2wt PB1 HTS | MEKK3 PB1 HTS | UBC13 polyUb
Cc1ccc(C(=O)CSc2nnc(COc3ccc(C#N)cc3)n2-c2ccccc2)cc1 | . | . | . | .
Nc1c(C(=O)NCc2ccccc2)c2nc3ccccc3nc2n1CCCN1CCOCC1 | . | . | . | .
CCN(CC)CCNC(=O)c1ccc(NC(=O)Nc2cccc3ccccc23)cc1 | 30 | 140 | . | .
Cc1cccc(/C=C2/Sc3ccc(C(=O)NCCCN4CCOCC4)cc3NC2=O)c1 | 25.0 | 149.0 | . | .
CCCN(Cc1cc2ccccc2[nH]c1=O)C(=O)c1cccc([N+](=O)[O-])c1 | . | . | . | .
C=C1C(=O)O[C@@]23[C@H]1CC[C@@H](C)[C@@H]2CC[C@@]1(C)O[C@@H]31 | / | / | / | .
CC1CC(=O)Nc2ccccc2N1C(=O)CSc1ncnc2sccc12 (configuration not stated) | / | / | / | .
CCOc1ccccc1CN1C(=O)NC2(CCCCCC2)C1=O | . | . | . | .
CC1CC(C)CN(C(=O)C(C)N(C)CC(=O)Nc2ccc(Cl)cc2)C1 (configuration not stated) | . | . | . | .
COc1ccccc1N1CCN(C(=O)C2C3C=CC4(CN(Cc5ccccc5Cl)C(=O)C24)O3)CC1 (configuration not stated) | . | . | 82.0[inhibitor] | .
C/C(=N\Nc1nc2ccc(Cl)cc2o1)c1ccccc1 | . | -3.0 | . | .
O=C(O)c1cc(-c2ccc(Cl)s2)nc2ccccc12 | . | . | . | .
CN(C)c1ccc(/C=C/C(=O)c2cc(Cl)ccc2O)cc1 | . | -1.0 | . | /
Cc1cc(NC(=O)c2cc([N+](=O)[O-])cc([N+](=O)[O-])c2)n(-c2ccccc2)n1 | . | 30.0 | . | /
Cc1ccc2c(c1)c1c(n2CC(O)CNC(C)(C)C)CCCC1 (configuration not stated) | . | 158.0 | . | /
NC1=NC(c2ccc(F)cc2)n2c(nc3ccccc32)N1 (configuration not stated) | . | . | . | .
O=C(CCCCC(=O)NC1CCCC1)NC1CCCC1 | . | . | . | .
CCN(CC)CCCNc1nc2cc(OC)c(OC)cc2c2nc(-c3cccnc3)nn12 | . | . | . | .
CCNC(=S)NNC(=O)c1ccccc1Cl | . | . | . | .
CCCOc1ccccc1/C=C1\SC(N2CCCCC2)=NC1=O | . | . | . | .
CCC1CCCCN1CCCNC(=O)Cn1cnc2sc(C)c(S(=O)(=O)N3CC(C)CC(C)C3)c2c1=O (configuration not stated) | 26.0 | 135.0 | . | .
CC1(C)CC(=O)/C(=C\c2cccc([N+](=O)[O-])c2)C(C)(C)N1 | . | . | 132 | .
O=C(Cn1cnc2ccccc2c1=O)Nc1nnc(C2CC2)s1 | . | . | . | .
Cc1cccc(N2CCC(N3CCN(C4CCCCC4)C(CCO)C3)CC2)c1C (configuration not stated) | . | . | . | .
C/C(=N\Nc1nc(C)cc(-c2ccccc2)n1)c1ccccc1 | . | . | . | .
SMILES | MEKK2 mut-MEK5 | MEKK2wt PB1 HTS | MEKK3 PB1 HTS | UBC13 polyUb
O=S(=O)(Nc1ccc(N2CCCCC2)cc1)c1ccc(F)cc1F | . | -10.0 | . | .
COc1ccc(-c2coc3cc4oc(=O)cc(-c5ccccc5)c4cc23)cc1F | . | . | 132.0 | .
CCn1nc(C)c(CN2CCC(C(=O)Nc3cccc(-c4cccc(F)c4)c3)CC2)c1C | 25 | 136 | . | .
O=c1c2c(-c3cccs3)csc2ncn1-c1ccccc1 | . | 15 | . | .
CCCSc1nnc(NC(=O)c2sc3nc(-c4cccs4)ccc3c2N)s1 | . | . | . | .
C=CC[n+]1c(/C=C2\C=Cc3cc(C)ccc3N2CC)ccc2ccccc21 | . | . | . | .
Cn1c2ccccc2c(=O)c2ccc(C#Cc3ccc(N)cc3)cc21 | . | 22.0 | . | .
O=S(=O)(c1ccccc1)c1nnn2c1nc(NC1CCN(Cc3ccccc3)CC1)c1cc(Cl)ccc12 | 33.0 | 138.0 | . | .
COc1ccc(CN(C)CC(O)COc2ccc(-c3ccccc3)cc2)cc1OC (configuration not stated) | . | 136.0 | . | .
CCN(CC)CCNC(=O)c1ccc(NC(=O)c2ccc(Cl)c(S(=O)(=O)Nc3ccccc3OC)c2)cc1 | . | 147 | . | /
CCOc1ccc(NC(=O)CN(C)C(=O)c2c(-c3ccccc3Cl)noc2C)cc1OCC | / | / | / | .
CCC1(C)NC(=O)N(CC(=O)NCC(=O)Nc2c(C)cc(C)cc2C)C1=O (configuration not stated) | / | / | / | .
CC1CC(C)CN(CCCNC(=O)c2ccc3c(c2)N(Cc2ccccc2)C(=O)c2ccccc2S3=O)C1 (configuration not stated) | . | 145.0 | . | .
CCN(CC)c1ccc(/C=C(\C#N)c2nc(-c3cccs3)c(NC(C)=O)s2)cc1 | 517.0 | 290.0 | . | /
Cc1cccc2cc3c(N)c(C(=O)N4CCc5ccccc54)sc3nc12 | . | 30.0 | . | .
CN(C)CCC(O)c1ccccc1 (configuration not stated) | . | -4.0 | . | .
O=C(Nc1ccccc1)c1nc[nH]c1C(=O)NCc1ccccc1 | / | / | / | .
O=C(Nc1ccc(OC(F)(F)F)cc1)C1CCCN(S(=O)(=O)c2cnc[nH]2)C1 (configuration not stated) | . | . | . | .
CCCN1CCN(C(=O)C2CCN(c3nnc(C)c4c(C)n(-c5ccc(C)cc5)nc34)CC2)CC1 | 134.0 | . | . | .
CN(C)c1ccc(/C=C/c2cc[n+](C)cc2)cc1 | . | 28.0 | . | .
Cc1c(S(=O)(=O)N(C)C2CCCCC2)c(=O)n(C)c(=O)n1C | / | / | / | .
CCOC(=O)c1c(NC(=O)C(=O)N/N=C/c2ccccc2OC)sc2c1CCCCC2 | . | . | . | .
CC(C)N1CCc2c(sc(N)c2C#N)C1 | . | 2.0 | . | .
Cc1cc(C(=O)Nc2ccc3[nH]ccc3c2)no1 | . | . | . | .
COc1ccc2nc(N(CCN(C)C)C(=O)/C=C/c3cccs3)sc2c1 | . | . | . | .
SMILES | MEKK2 mut-MEK5 | MEKK2wt PB1 HTS | MEKK3 PB1 HTS | UBC13 polyUb
Cc1cc(NS(=O)(=O)c2ccc(Nc3nc(-c4sc(C)nc4C)cs3)cc2)no1 | . | -2.0[inhibitor] | -1.0[inhibitor] | /
C(C#CCCCCCCCCC[n+]1ccccc1)#CCCCCCCCCC[n+]1ccccc1 | 56.0 | 274.0 | . | /
COc1cccc(OC2OC3COC(C)(C)OC3C(O)C2NC(C)=O)c1 (configuration not stated) | . | . | . | .
CCOC(=O)N1CCN(C(=O)C(=O)c2cn(CC(=O)N3CCCCCC3)c3ccccc23)CC1 | . | 2.0 | . | .
COc1ccc2c(Cl)c(C(=O)N/N=C/c3c(C)[nH]c4ccccc34)sc2c1 | . | 48[inhibitor] | . | .
O=C(O)CCC1c2cc3c4cc2OC2Oc5cc6c(cc51)C(CCC(=O)O)c1cc5c7cc1OC(O6)c1cc6cc(c1)Oc1cc(cc(C(=O)O)c1)Oc1cc8cc(c1)C(Oc1cc(c(cc1C5CCC(=O)O)C3CCC(=O)O)OC(O4)c1cc(cc(c1)Oc1cc(cc(C(=O)O)c1)O8)Oc1cc(cc(C(=O)O)c1)Oc1cc(cc2c1)Oc1cc(cc(C(=O)O)c1)O6)O7 (configuration not stated) | / | / | / | 122
OC(COc1ccc(Br)cc1)CN1CCC(Cc2ccccc2)CC1 (configuration not stated) | . | 135.0 | . | .
